“And” between values parts separate entries of the source, which are not always exact repeats. Equal entries are not always repeated. Inconclusive results are not listed. A call without a number means that no potency is given here. A structure can be active in one record and inactive in another. The source made the active and inactive calls. Unless noted, calls follow the shape of the dose curve; as a rule, active = well fitted curve in the direction sought with a large enough effect in the repeat runs; inconclusive = weak or mixed curves; inactive = flat fitted curve, though single readings scatter.
Legend:
[1] = qHTS assay to test for compound auto fluorescence at 535 nm (green) in HEK293 cells (AID 720680)
[2] = qHTS assay to test for compound auto fluorescence at 460 nm (blue) in HEK293 cell free culture (AID 720681)
Outline: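 Compounds were added to cell-free DMEM with 10% FBS and fluorescence read directly. The blue channel used 405 nm excitation and 460 nm emission, with triamterene as the reference fluorophore.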

[3] = qHTS assay to test for compound auto fluorescence at 535 nm (green) in HEK293 cell free culture (AID 720682)
Outline: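 Intrinsic compound fluorescence is measured in culture medium containing 10% FBS, with excitation at 485 nm and detection at 535 nm, referenced to fluorescein.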

[4] = qHTS assay to test for compound auto fluorescence at 590 nm (red) in HEK293 cell free culture (AID 720683)
Outline: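 Cell-free wells of DMEM with 10% FBS received compound, and intrinsic fluorescence was read at excitation/emission 540/590 nm. Values expressed as equivalence to Rose Bengal sodium.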

[5] = qHTS assay to test for compound auto fluorescence at 590 nm (red) in HepG2 cell free culture (AID 720684)
Outline: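 Rose Bengal sodium served as the reference for red signal. Test compounds were dispensed into serum-containing MEM (10% FBS) without cells, and plates were read at 540/590 nm.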

[6] = qHTS assay to test for compound auto fluorescence at 460 nm (blue) in HepG2 cell free culture (AID 720685)
Outline: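 Cell-free plates of MEM plus 10% FBS received 23 nL compound or DMSO vehicle; blue-channel (405/460 nm) intensity scored against triamterene as reference fluorophore.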

[7] = qHTS assay to test for compound auto fluorescence at 535 nm (green) in HepG2 cell free culture (AID 720686)
[8] = qHTS assay to test for compound auto fluorescence at 460 nm (blue) in HepG2 cells (AID 720687)
Outline: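 HepG2 cells in MEM with 10% FBS, attached overnight at 37 C, were exposed to compound or DMSO for 1 hr at 37 C, 5% CO2. Blue fluorescence was read at 405/460 nm, with triamterene as reference fluorophore.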

[9] = molecular target: Glucocorticoid receptor (Homo sapiens) (UniProt P04150); assay: qHTS assay to identify small molecule agonists of the glucocorticoid receptor (GR) signaling pathway (AID 720691; active = well fitted activation curve with a large enough effect in the signal ratio in the repeat runs, not every such curve was filed as active; the % refers to the signal ratio; also: potency is read from the fitted curve at half-maximal effect)
Outline: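 A HeLa cervical cancer line expressing GR and a glucocorticoid response element-driven beta-lactamase gene is treated with compounds for 18 h; LiveBLAzer B/G FRET substrate is then applied and fluorescence read.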

[10] = molecular target: Glucocorticoid receptor (Homo sapiens) (UniProt P04150); assay: qHTS assay to identify small molecule antagonists of the glucocorticoid receptor (GR) signaling pathway (AID 720692; active = well fitted inhibition curve with a large enough effect in the signal ratio in the repeat runs, not every such curve was filed as active; the % refers to the signal ratio; also: potency is read from the fitted curve at half-maximal effect)
Outline: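 GRE-bla HeLa line, dex-stimulated (5 nM final). Compound exposure 18 h, 37 C. Beta-lactamase FRET read after 2 h RT substrate.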

Glucocorticoid receptor (Homo sapiens), sequence (P04150 whole entry, looked up): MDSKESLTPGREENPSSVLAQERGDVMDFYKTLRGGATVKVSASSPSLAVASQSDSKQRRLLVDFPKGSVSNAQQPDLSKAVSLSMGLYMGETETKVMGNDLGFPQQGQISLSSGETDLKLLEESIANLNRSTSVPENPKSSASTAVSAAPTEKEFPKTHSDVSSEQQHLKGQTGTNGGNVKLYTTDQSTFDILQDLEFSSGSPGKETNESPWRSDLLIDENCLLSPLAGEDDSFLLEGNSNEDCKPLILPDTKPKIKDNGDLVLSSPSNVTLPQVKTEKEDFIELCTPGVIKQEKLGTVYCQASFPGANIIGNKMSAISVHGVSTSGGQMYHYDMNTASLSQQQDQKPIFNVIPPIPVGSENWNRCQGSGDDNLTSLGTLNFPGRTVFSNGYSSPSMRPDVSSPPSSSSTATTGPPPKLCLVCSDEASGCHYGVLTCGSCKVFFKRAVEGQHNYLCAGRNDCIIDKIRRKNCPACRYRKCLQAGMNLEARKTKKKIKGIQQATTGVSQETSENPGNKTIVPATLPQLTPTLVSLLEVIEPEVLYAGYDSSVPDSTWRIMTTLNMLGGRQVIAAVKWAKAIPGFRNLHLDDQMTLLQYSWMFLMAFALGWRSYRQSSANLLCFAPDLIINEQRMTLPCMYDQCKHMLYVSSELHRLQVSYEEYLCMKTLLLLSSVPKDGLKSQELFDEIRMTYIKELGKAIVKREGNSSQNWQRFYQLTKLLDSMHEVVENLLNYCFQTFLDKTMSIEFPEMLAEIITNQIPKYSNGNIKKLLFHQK

| Compound | outcome [1] | outcome [2] | outcome [3] | outcome [4] | outcome [5] | outcome [6] | outcome [7] | outcome [8] | Potency [9] | Potency [10] |
| --- | --- | --- | --- | --- | --- | --- | --- | --- | --- | --- |
| O=C[C@H](O)[C@@H](O)[C@H](O)[C@H](O)CO | inactive | inactive | inactive | inactive | inactive | inactive | inactive | inactive | inactive | inactive |
| Nc1ccc(S(=O)(=O)Nc2ccnn2-c2ccccc2)cc1 | inactive | inactive | inactive | inactive | inactive | inactive | inactive | inactive |  | inactive |
| COC(=O)CC(C)=O | inactive | inactive | inactive | inactive | inactive | inactive | inactive | inactive | inactive | inactive |
| COCCc1ccc(OCC(O)CNC(C)C)cc1 (stereo not drawn) | inactive | inactive | inactive | inactive | inactive | inactive | inactive | inactive | inactive and 10.7 µM (active) | inactive |
| O=C1CCCC(=O)C1 | inactive | inactive | inactive | inactive | inactive | inactive | inactive | inactive | inactive | inactive |
| O=C(O)CCCc1ccccc1 | inactive | inactive | inactive | inactive | inactive | inactive | inactive | inactive | inactive | inactive |
| OC1CCCCC1c1ccccc1 (stereo not drawn) | inactive | inactive | inactive | inactive | inactive | inactive | inactive | inactive |  | inactive |
| COC(=O)C1=C(C)NC(C)=C(C(=O)OC)C1c1ccccc1[N+](=O)[O-] | inactive | inactive | inactive | inactive | inactive | inactive | inactive | inactive | inactive | 10.7 µM (active) and 27.6 µM (active) |
| CN1CCC(=C2c3ccccc3CC(=O)c3sccc32)CC1 | inactive | inactive | inactive | inactive | inactive | inactive | inactive | inactive | inactive | inactive |
| CCSC(=O)N(CC(C)C)CC(C)C | inactive | inactive | inactive | inactive | inactive | inactive | inactive | inactive |  | inactive |
| NS(=O)(=O)c1ccc(C(=O)O)cc1 | inactive | inactive | inactive | inactive | inactive | inactive | inactive | inactive | inactive | inactive |
| CCCc1cc(C(N)=S)ccn1 | inactive | inactive |  | inactive | inactive | inactive | inactive | inactive | inactive |  |
| Nc1nc2c(ncn2COC(CO)CO)c(=O)[nH]1 | inactive | inactive |  | inactive | inactive | inactive | inactive | inactive | inactive |  |
